Source: PubChem
In the library only some 21% were active in any assay of this set; here they are far more common.
Pf growth 96h – Primary qHTS for delayed death inhibitors of the malarial parasite plastid, 96 hour incubation. P. falciparum luciferase reporter growth, 96 h. Potency, µM (series often up to 28.7 µM), without a hit: at the top dose activity change, negative = inhibition, actives largely listed as inhibitors. 6.9% of 320,000 active; further: potency means the concentration at half of the fitted maximal effect; on the % scale 0 is the no-effect control and ±100 the full control effect
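P. falciparum expressing integrated firefly luciferase grown in erythrocytes (2% hematocrit, 0.05% parasitemia final) with compounds for 96 hours at 37 C, 5% CO2. Growth inhibition read as loss of luminescence after adding luciferase detection reagent.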
CHX counter – Cycloheximide Counterscreen for Small Molecule Inhibitors of Shiga Toxin. cell reporter, cycloheximide protein synthesis inhibition counterscreen. AID 2314, 2010. max response, %. 12% of 300,000 active; in the data active means max response mostly above about 13%, no sharp cut-off; inactive means mostly below about 14%; further: read at 38.3 µM for the half of the compounds with a filed dose; 0% is about no effect
Shiga inhibitor – A qHTS for Small Molecule Inhibitors of Shiga Toxin; Vero cells, Shiga toxin protein synthesis inhibition reporter; inhibition, % at 38.7 µM; 9.2% of 290,000 active; in the data active means inhibition mostly above about 28%, no sharp cut-off; inactive means mostly below about 43%; further: 0% is about no effect
Pf growth 48h – Primary qHTS for delayed death inhibitors of the malarial parasite plastid, 48 hour incubation; P. falciparum luciferase growth in erythrocytes, 48 h; Potency, µM (doses to about 28.7 µM), for the others: top-dose activity change, negative = inhibition, usual class: inhibitors; 5.9% of 310,000 active; AID 504832, 2011; further: potency means the concentration at half of the fitted maximal effect; on the % scale 0 is the no-effect control and ±100 the full control effect
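Growth was read as firefly luciferase luminescence after a 48 h, 37 C, 5% CO2 exposure of compounds to reporter-bearing P. falciparum cultures (0.1% parasitemia, 2% hematocrit final) in Albumax-supplemented RPMI 1640.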
The depositor's hits bear a star; ? = inconclusive; . = no result shown; [ ] = remark or other dose. Unless noted, the call rests on the fitted dose curve; in most records, active means well fitted inhibition curve with a large enough effect; inconclusive means small, poorly fitted or top-dose-only effect, or another doubt; inactive means no such curve, though single readings can be large or run the other way.

SMILES	Pf growth 96h	CHX counter	Shiga inhibitor	Pf growth 48h
CCOc1ccc(C(=S)NC2CCCCC2)cc1	127%	52*	139*	93%
Cc1cc(N/C=C/C(=O)c2ccc(Br)cc2)no1	-14%	16*	49*	106%
O=C1NC(c2ccc(Br)cc2)Nc2ccccc21 (stereo not drawn)	99%	-3	-3	3%
CN1CCN(C(c2ccccn2)c2cc(Cl)c3cccnc3c2O)CC1 (stereo not drawn)	?	-1	16	4.7µM*
COc1ccc(CNC(=O)CCS(=O)(=O)c2ccc3c(c2)CC(C)N3C(=O)C2CC2)cc1 (stereo not drawn)	38%	4	-1	-14%
Cc1ccc(C(=O)N/N=C/c2nc3ccccc3n2C)cc1	?	13	14	?
c1ccc(C(OC2CCCN(CCc3ccc4c(c3)OCO4)C2)c2ccccc2)cc1 (stereo not drawn)	.	-4	16	.
O=C(COC(=O)COc1ccccc1[N+](=O)[O-])NC1CCCCC1	19%	.	.	-1%
COc1ccccc1-c1noc(CCC(=O)Nc2cccc(C)c2)n1	4%	11	31	1%
O=C(c1ccccc1)c1ccc2nc(-c3ccc(NC(=O)c4ccccc4Br)cc3)[nH]c2c1	?	15	16	?
S=C(NCc1ccccc1Cl)NC1CCCC1	-17%	-2	20	-27%
O=C(NCc1cccc(Cl)c1)c1ccc(CS(=O)Cc2ccc(Cl)cc2)o1 (stereo not drawn)	16%	9	-9	0%
CCNC(=S)NCCN1CCCCC1	12µM*	-2	-13	.
CCCCCCCCCCCCC/C=C/C(O)C(COP(=O)(O)OCCN)NC(=O)CCCCCCCCCCCCCCCCC (stereo not drawn)	.	-4	0	.
COc1ccc(-c2cc(C(=O)NCC3CCCO3)c3ccccc3n2)cc1 (stereo not drawn)	19%	16	29	50%
Fc1ccc(-n2nnc(-c3cnc4ccccc4c3)n2)cc1	1%	46*	62*	4%
Cc1ccccc1NC(=S)N1CCN(Cc2ccccc2)CC1	1.2µM*	-5	-12	5%
O=C(O)COc1ccc(/C=C/C(=O)c2ccc(C3CCCCC3)cc2)cc1	?	26*	49	?
CCOc1ccc(CCNC(=O)CN2C(=O)CCSc3ccccc32)cc1	26%	-7	19	-24%
CCOC(=O)CCc1c(C)c2ccc(O)cc2oc1=O	?	13*	-1	-7%
O=C(CCSCc1ccccc1F)NCc1ccc(F)cc1	2.3µM*	0	2	.
Cc1nc(-c2ccc(NC(=O)c3ccccc3)cc2)cs1	-6%	-4	-9	-26%
C/C(=N\NC(=O)c1c(C)nc2ccccn12)c1cccc([N+](=O)[O-])c1	-11%	9	21	3%
O=C(Nc1cccc2ccccc12)c1ccc(F)cc1	45%	44*	52*	32%
CN(C)c1ccc(C(=O)/C=C/c2ccc(Br)cc2)cc1	8%	23*	58*	0%
SMILES	Pf growth 96h	CHX counter	Shiga inhibitor	Pf growth 48h
Cc1nc2nc(-c3ccc(Cl)cc3)[nH]n2c(=O)c1C	208%	5	38*	144%
CCCCNC(=O)CC1N=C2c3ccccc3N=C(SCC(=O)Nc3cccc(OC)c3)N2C1=O (stereo not drawn)	?	-2	-5	?
CC(/C=N/NC(=O)c1cccc([N+](=O)[O-])c1)=C\c1ccccc1	2%	9	26	10%
COc1ccccc1Nc1nc(-c2c(C)nc3ncccn23)cs1	6%	-1	-6	?
O=C(Nc1ccccn1)C(=O)N1CCCCC1	-20%	22	47*	2%
COc1ccc(Cl)cc1N1C(=O)CC(Sc2ccccc2N)C1=O (stereo not drawn)	-16%	0	-10	-1%
COc1ccc(-n2ncc(C(C)NS(=O)(=O)c3cc(F)ccc3C)c2C)cc1 (stereo not drawn)	6%	21*	-4	-10%
COC(=O)c1ccc(OS(=O)(=O)c2ccc(NC(C)=O)cc2)cc1	-30%	9	11	2%
COc1cc(/C=N/NS(=O)(=O)c2ccc(C(C)(C)C)cc2)cc([N+](=O)[O-])c1O	?	1	-2	-7%
CC(C)(C)OC(=O)N1CCC(C(=O)N2CCC[C@H]2C(=O)O)CC1	33%	9.6*	60*	9%
Cc1nc2sccn2c(=O)c1S(=O)(=O)Nc1cccc(Cl)c1C	?	-3	-1	-2%
COc1ccc(-c2csc(-c3ccccc3)n2)c(OC)c1	376%	53*	115*	362%
